According to PubChem BioAssay AID1063 (University of Pittsburgh Molecular Library Screening Center, 2008):
In all, about 200,000 compounds went through this assay and about 18,000 (9%) were called active. The list comes from a sample in which actives are over-represented; it also holds similar structures and randomly drawn compounds. Values without a mark were called inactive. Rule as the data show it: active = inhibition above about 50%; inactive = the rest.

Experiment: Leishmania major promastigote growth inhibition, primary screen (AID 1063);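 also: promastigotes grown with compound for 44 hours at 28 °C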
Conditions: Leishmania major promastigotes, resazurin fluorescence viability; at 10 µM; stronger effect = higher value

Row | SMILES | inhibition
1 | COC(=O)c1ccc(NC(=O)Nc2ccc(C)cc2)cc1 | 91.7% (active)
2 | COc1ccc(C(=O)Oc2cc(/C=N/NS(=O)(=O)c3ccc(C)cc3)ccc2OC)cc1 | 0.27%
3 | CCN(CC)CCOCCOc1ccc(Cl)c2ccccc12 | 99.7% (active)
4 | Cc1cccc(NC(=O)c2cc([N+](=O)[O-])ccc2N2CCN(C)CC2)c1 | -0.64%
5 | O=C(c1ccccc1)c1ccc(OCC(O)CN2CCCC2)cc1 (stereo unspecified) | 31.6%
6 | O=c1[nH]c(N2CCN(Cc3ccc4c(c3)OCO4)CC2)nc2c1CCCC2 | 0.88%
7 | CCOC(=O)c1cnc2ccc(F)cc2c1Nc1ccc2c(c1)OCCO2 | 85.4% (active)
8 | NS(=O)(=O)c1ccc(CCNC(=O)c2ccc([N+](=O)[O-])cc2[N+](=O)[O-])cc1 | -7.26%
9 | CC1(C)Cc2c(C#N)c(SCc3nc4ccccc4[nH]3)nc(N3CCOCC3)c2CO1 | 34.1%
10 | COc1ccc(-n2c(C)nn(CC3CC3)c2=O)cc1 | -6.72%
11 | COc1ccccc1NC(=S)N1CCN(C(c2ccccc2)c2ccccc2)CC1 | 65.1% (active)
12 | CCN(Cc1nc2ccccc2c(=O)[nH]1)Cc1cc(=O)oc2cc(C)c(C)cc12 | 73.8% (active)
13 | O=C(CN1C(=O)c2cccc3cccc1c23)Nc1ccccc1 | -9.01%
14 | CCN=c1sc(C(=O)Nc2ccccc2)c(C)n1CC | -3.21%
15 | CC1=CC(C)(C)Nc2ccc(OC(=O)C(Cc3ccccc3)N3C(=O)C4CCCCC4C3=O)cc21 (stereo unspecified) | 65.6% (active)
16 | O=C(CSc1nnc(-c2cccs2)n1-c1ccccc1)N1CCN(C(=O)c2ccco2)CC1 | -10.5%
17 | Cc1ccc(Nc2nc(CSc3nnnn3-c3ccccc3)cc(=O)[nH]2)cc1 | 97.7% (active)
18 | O=C(c1ccc(-c2ccccc2)cc1)C1CCCN(C(=O)c2cncs2)C1 (stereo unspecified) | 58.5% (active)
19 | Cc1cccc(C)c1OCC(=O)NC(Cc1c[nH]c2ccccc12)C(=O)O (stereo unspecified) | -3.57%
20 | CN(C)C=NC(=O)c1cccn1-c1ncc(C(F)(F)F)cc1Cl | -3.59%
21 | CCOC(=O)C1=C(C)NC(=O)NC1c1ccccc1 (stereo unspecified) | -1.3%
22 | Cc1oc(-c2ccccc2F)nc1CS(=O)(=O)CC(=O)NCCCN(C)C1CCCCC1 | 2.98%
23 | Cc1ccc(N2NC(=O)/C(=C/C=C/c3ccco3)C2=O)cc1C | 15.2%
24 | O=C(Nc1ccc(CSc2ccccc2)cc1)c1ccc(CN2CCOCC2)cc1 | 95.2% (active)

Row | SMILES | inhibition
25 | Cc1cc2ccccc2n1CCC(=O)O | -7.95%
26 | Cc1cccc(OCCCC(=O)Nc2ccc(S(=O)(=O)N3CCCC3)cc2)c1 | 44.8%
27 | O=C(CSc1nc2[nH]ncc2c(=O)n1-c1ccccc1)N1CCCc2ccccc21 | 15.2%
28 | O=C(COC(=O)c1n[nH]c2ccccc12)NCc1ccccc1 | 3.11%
29 | O=C(/C=C/c1ccccc1Cl)Nc1ccc(S(=O)(=O)Nc2ncccn2)cc1 | -5.22%
30 | COc1ccc(CCn2c(=N)c(C(=O)NCc3ccco3)cc3c(=O)n4cccc(C)c4nc32)cc1 | 67.1% (active)
31 | CC(=O)c1ccc(NC(=O)Nc2ccc([N+](=O)[O-])cc2C)cc1 | -1.56%
32 | COC(=O)C1CCN(C(=O)c2cc(=O)[nH]c3ccccc23)CC1 | -2.57%
33 | O=C(COC(=O)/C=C/c1ccc(S(=O)(=O)N2CCCCCC2)cc1)NCc1ccccc1Cl | 65.4% (active)
34 | COc1cc(/C=C2/C(=O)ON=C2C)ccc1OCc1ccccc1F | 33.4%
35 | COc1ccccc1N1CCN(CC(=O)NCCc2ccc(S(N)(=O)=O)cc2)CC1 | -5.9%
36 | CC(C)NC(=S)Nc1cccc2cnccc12 | -1.24%
37 | Cc1nonc1NC(=O)CSc1nc2ccccc2cc1C#N | 1.85%
38 | O=C(CNC1CCCCC1)NCC1(c2ccccc2)CCCC1 | 19.4%
39 | Cc1cccc(N=Nc2c(C)[nH]n(-c3ccccc3)c2=O)c1 | -1.61%
40 | Cc1cccc(NC(=S)Nc2ccc3cn[nH]c3c2)c1 | 5.93%
41 | COc1ccc(NC(=O)CN(C)S(=O)(=O)c2ccccc2)cc1OC | -1.12%
42 | Cc1cccc(NC(=O)c2cccc(C(F)(F)F)c2)c1 | 13.2%
43 | Cc1ccc(S(=O)(=O)NCCN2CCOCC2)cc1C | -7.43%
44 | CC(=O)N/N=C/c1cc2c(cc1[N+](=O)[O-])OCO2 | -2.52%
45 | CCOC(=O)N1CCN(C(=S)Nc2ccc(C)cc2C)CC1 | -7.01%
46 | COCCCNC(=S)NCCNc1nc2cc(C)c(C)cc2cc1C#N | 19.8%
47 | NNC(=O)C1CC(O)CN1S(=O)(=O)c1ccc(Cl)cc1 (stereo unspecified) | 4%
48 | O=C(O)CSCC(=O)Nc1ccc(C(F)(F)F)cc1 | -3.47%

Row | SMILES | inhibition
49 | O=C1c2ccccc2NC(c2ccccn2)N1NS(=O)(=O)c1ccccc1 (stereo unspecified) | 2.46%
50 | CSc1ncccc1C(=O)N1CCCC(CCC(=O)NCc2ccccc2F)C1 (stereo unspecified) | -5.49%
51 | CCN(CC(=O)NCCc1ccccc1)S(=O)(=O)c1ccc(C)cc1 | 48%
52 | O=S(=O)(/N=C(/Nc1ccccc1)c1ccccc1)c1cccs1 | 1.04%
53 | Cc1ccc(NC(=O)CN2CCC(C(N)=O)CC2)cc1[N+](=O)[O-] | -1.6%
54 | CCNC(=S)Nc1cccc(Cl)c1C | -6.44%
55 | COc1ccccc1Nc1nc(N)nc(CN(C)C2CCCCC2)n1 | 0.98%
56 | CCN1CCN(C(=O)C2(NC(=O)Nc3cccc(F)c3)CCCCC2)CC1 | 29.9%
57 | Cc1cc2cc(CNC(=O)c3cccs3)ccc2[nH]1 | -4.21%
58 | CC(=O)Nc1ccccc1NC(=O)c1cc(C)cc(C)c1 | -0.58%
59 | Fc1ccc(COc2cccc(-c3n[nH]c(=S)o3)c2)cc1 | -2.62%
60 | COc1ccc(C2Nc3ccccc3C(=O)N2c2ccc(F)cc2)cc1Cn1nnc2ccccc21 (stereo unspecified) | 20.3%
61 | Cc1ccc(-n2c(C)cc(/C=N\NC(=O)CC(=O)NC(C)C)c2C)cc1 | -3.17%
62 | CCOC(=O)c1nc(Nc2ccc(C(=O)OC)cc2)c2ccccc2n1 | 16.3%
63 | Cc1cc(C)cc(OCC(=O)Nc2nc3ccc([N+](=O)[O-])cc3s2)c1 | -2.84%
64 | COc1ccc(COC(=O)c2n[nH]c3ccccc23)cc1F | 97.5% (active)
65 | COC(=O)c1ccc(NC(=O)c2ccccc2NS(=O)(=O)c2ccccc2)cc1 | -3.45%
66 | O=S(=O)(NC1CC1)c1ccc2c3c(cccc13)CC2 | 3.72%
67 | Cc1cccc(C(=O)Nc2ccccc2C(=O)NCc2cccnc2)c1 | -3.01%
68 | O=C(Nn1cnc2ccccc2c1=O)c1ccccc1 | -0.77%
69 | COc1ccc(CCNC(=O)COC(=O)Cc2cc(OC)c(OC)c(OC)c2)cc1 | -3.11%
70 | Cc1c(-c2ccccc2)n[nH]c1C(=O)N=Nc1c(O)[nH]c2ccccc12 | 4.35%
71 | CC(=O)N1CCCc2cc(S(=O)(=O)CCC(=O)N3CCN(c4ccccc4)CC3)ccc21 | -3.41%
72 | Cc1noc(/C=C/c2ccco2)c1S(=O)(=O)N1CCC(C(=O)N2CCc3ccccc32)CC1 | 66.6% (active)

Row | SMILES | inhibition
73 | COc1ccc(C(=O)Nc2ccc(-n3nncc3C(C)(C)C)cc2)cc1 | -0.36%
74 | COc1cccc(NCCC(=O)c2cccc([N+](=O)[O-])c2)c1 | 85% (active)
75 | CCOC(=O)C1=C(CN2CCc3ccccc32)NC(=O)NC1c1ccc(Cl)cc1 (stereo unspecified) | 55.5% (active)
76 | CC12CCC(C(=O)N(NC(=O)c3ccccc3O)C1=O)C2(C)C (stereo unspecified) | 69.9% (active)
77 | CCCCC(=O)Nc1ccc2c(c1)OCCO2 | 1.71%
78 | COc1ccc(-c2csc(Nc3ccccn3)n2)cc1 | 15.6%
79 | CCOC(=O)c1ccc(NC2Nc3cc(C)nn3S2)cc1 (stereo unspecified) | 1.08%
80 | N/C(=N\OC(=O)c1ccc([N+](=O)[O-])cc1)c1ccccn1 | 1.71%
81 | Cc1c(C2=CCN(S(=O)(=O)c3ccc(Cl)cc3)CC2)c2ccccc2n1C | 54.9% (active)
82 | CCc1ccc(CN(C)Cc2nc(Cc3ccccc3)no2)nc1 | 14%
83 | CCCCN(CC)CCCNC(=O)CS(=O)(=O)Cc1nc(-c2cccc(OC)c2)oc1C | 72.4% (active)
84 | COc1ccc(C(C(O)C(=O)c2c[nH]c3ccccc23)N2CCN(c3ccccc3)CC2)cc1 (stereo unspecified) | 60.7% (active)
85 | CS(=O)(=O)n1nc(-c2ccccc2)nc1NCc1ccco1 | -5.02%
86 | O=C(Nn1cnnc1)c1ccc([N+](=O)[O-])cc1 | -11.1%
87 | CCS(=O)(=O)c1ccc(C(=O)NC)c(Cl)c1Cl | 2.32%
88 | Cn1c(=O)c2c(ncn2CC(COCc2ccccc2Cl)OCc2ccccc2Cl)n(C)c1=O (stereo unspecified) | 96.2% (active)
89 | Cc1ccc(-c2nn(-c3ccccc3)cc2/C=N/NC(=O)c2ccc3c(c2)OCO3)cc1 | 8.23%
90 | Cc1ccc(N/N=C2\COC(C)(C)CC2=O)cc1 | 0.62%
91 | CC(C)N1CCC(N2CCN(Cc3cccnc3)CC2CCO)CC1 (stereo unspecified) | -2.03%
92 | COc1cccc(CN(C)CC(=O)NCc2ccccc2Cl)c1OC | 2.93%
93 | CCN(Cc1ccccc1)S(=O)(=O)c1cc(C(=O)O)ccc1OC | -8.56%
94 | C=CCn1c(CNC(=O)c2ccco2)nnc1SCC(=O)c1ccc(OC)cc1 | -7.42%
95 | Cc1cccc(C(=O)NC(=S)N2CCN(c3ccc([N+](=O)[O-])cc3)CC2)c1 | 36.9%
96 | Cc1cccc(N(C(=O)c2ccc(CN3CCOCC3)o2)C(C(=O)NC2CCCCC2)c2ccc(F)cc2)c1 (stereo unspecified) | -5.01%
